Test results taken from PubChem BioAssay (EPA / NIEHS).
Activity calls are given as the source filed them. How the source made its calls: active means hit-call score of the fitted dose curve at least 0.9, where 1 is the maximum; inactive means score below 0.9.

Assay: ATG_BRE_CIS: Attagene CIS-FACTORIAL HepG2 Assay for human Bone Morphogenetic Protein (BMP) Response Element (BRE) (AID 2282933)
Conditions: HepG2 BMP response element reporter, Attagene transcription factor profiling; actives raise or lower the signal
Procedure: ATG_CIS is a cell-based, multiplexed-readout assay that uses HepG2, a human liver cell line, with measurements taken at 24 hours after chemical dosing in a 24-well plate.ATG_BRE_CIS is one of 52 assay component(s) measured or calculated from the ATG_CIS assay. It is designed to make measurements of mRNA induction, a form of inducible reporter, as detected with fluorescence intensity signals by Reverse transcription polymerase chain reaction (RT-PCR) and Capillary electrophoresis technology.Data from the assay component ATG_BRE_CIS was analyzed into 1 assay endpoint. This assay endpoint, ATG_BRE_CIS, was analyzed with bidirectional fitting relative to DMSO as the negative control and baseline of activity. Using a type of inducible reporter, measures of mRNA for gain or loss-of-signal activity can be used to understand the reporter gene at the transcription factor-level as they relate to the gene SMAD1. Furthermore, this assay endpoint can be referred to as a primary readout, because this assay has produced multiple assay endpoints where this one serves a reporter gene function. To generalize the intended target to other relatable targets, this assay endpoint is annotated to the dna binding intended target family, where the subfamily is Smad protein.
Human liver HepG2 cells are transiently transfected with multiple reporter transcription units (MRTUs) in 6-well plates using FuGene 6 reagent (Roche; 3 ml FuGene/1 mg DNA). The MRTU constructs are regulated by a cis-regulating element (promoter). […] A major difference between the CIS and TRANS system is that in CIS activities of endogenous TFs are measured, whereas the TRANS assay evaluates changes in activities of exogenous, chimeric NR-Gal4 proteins. […] At the end of 24 hour incubation, total RNA was isolated using TriZol reagent (Invitrogen). The isolated RNA is then reverse-transcribed using oligo(dT) primer and Mo-MLV reverse transcriptase (Invitrogen) with DNAse I (Ambion) treatment for 30 min. The one-tenth of the produced cDNA was amplified by PCR using Taq DNA polymerase (Invitrogen) and two reporter sequence-specific primers. The PCR products were fluorescently labeled by primer extension with 6-arboxyfluorescein (6-FAM) 5'-labeled reporter sequence-specific primer (2 min at 95 C, 20 s at 68 C and 10 min at 72 C) and these products were digested with 5U of HpaI (New England Biolabs) for 2h at 37 C. The fragments were purified using Qiaquick PCR columns (Qiagen), analyzed on an ABI 3130xL genetic analyzer (Applied Biosystems) with peak positions identified by using a set of X-rhodamine (ROX)-labeled MapMarker1000 molecular weight standards (BioVentures). The raw capillary electrophoresis data was processed using Attagraph software (Attagene).

Row | Compound | outcome | AC50
1 | CCCCCCCCCCCCBr | inactive | 
2 | COC(=O)Nc1cccc(OC(=O)Nc2cccc(C)c2)c1 | inactive | 
3 | OC(c1ccc(Cl)cc1)(c1ccc(Cl)cc1)c1cccnc1 | inactive | 
4 | CC1(C)[C@H](C(=O)O[C@H](C#N)c2cccc(Oc3ccccc3)c2)[C@@H]1/C=C(\Cl)C(F)(F)F | inactive | 
5 | CC(O)(CS(=O)(=O)c1ccc(F)cc1)C(=O)Nc1ccc(C#N)c(C(F)(F)F)c1 (stereo not given) |  | 98.5 µM (active)
6 | CCOc1cc(C=O)ccc1O | inactive | 
7 | O=c1[nH]c(=O)n(Cl)c(=O)n1Cl | inactive | 
8 | O=S(=O)(Oc1ccc(Cl)cc1)c1ccc(Cl)cc1 | inactive | 
9 | O=C=Nc1ccc(Cl)cc1 | inactive | 
10 | OCC(c1ccc(Cl)cc1)c1ccc(Cl)cc1 | inactive | 
11 | C1CCC(C2CCCCC2)CC1 | inactive | 
12 | Brc1c(Br)c(Br)c(Oc2c(Br)c(Br)c(Br)c(Br)c2Br)c(Br)c1Br | inactive | 
13 | BrCC(Br)c1ccccc1 (stereo not given) | inactive | 
14 | COC(F)(C(F)(F)C(F)(F)F)C(F)(C(F)(F)F)C(F)(F)F (stereo not given) | inactive | 
15 | O=[N+]([O-])c1ccccc1O | inactive | 
16 | O=S1(=O)OC(c2cc(Br)c(O)c(Br)c2)(c2cc(Br)c(O)c(Br)c2)c2ccccc21 | inactive | 
17 | Cc1ccc2nc3sc(=O)sc3nc2c1 |  | 25 µM (active)
18 | BrCCCCBr | inactive | 
19 | Oc1cc(Cl)c(Cl)cc1Cl |  | 26.8 µM (active)
20 | NC(=O)CCl | inactive | 

Row | Compound | outcome | AC50
21 | Cc1cc(Cl)ccc1N | inactive | 
22 | CC(C)[C@H](C(=O)OC(C#N)c1cccc(Oc2ccccc2)c1)c1ccc(OC(F)F)cc1 (stereo not given in full) | inactive | 
23 | CCN(CC)C(=O)C(Cl)=C(C)OP(=O)(OC)OC | inactive | 
24 | CCCCN(CCCCO)N=O | inactive | 
25 | CC(C)(C)c1cc([N+](=O)[O-])cc(C(C)(C)C)c1O |  | 2.01 µM (active)
26 | CCCCCCCCCCCCCCC(Br)C(=O)O (stereo not given) | inactive | 
27 | O=C(N[C@H]1CN2CCC1CC2)c1ccc2c(c1)OCCO2 | inactive | 
28 | ClCc1ccccc1Cl | inactive | 
29 | CNC(=O)O/N=C/C(C)(C)S(C)(=O)=O | inactive | 
30 | O=C(NC(=O)c1c(F)cccc1F)Nc1ccc(Cl)cc1 | inactive | 
31 | CN(CCCC(O)c1cccnc1)N=O (stereo not given) | inactive | 
32 | Cc1cc(C(F)(C(F)(F)F)C(F)(F)F)ccc1NC(=O)c1cccc(I)c1C(=O)NC(C)(C)CS(C)(=O)=O | inactive | 
33 | C[CH2][Hg][S]c1ccccc1C(=O)O | inactive | 
34 | Brc1ccc(Oc2c(Br)cc(Br)cc2Br)c(Br)c1 | inactive | 
35 | N#CCCC(Br)(C#N)CBr (stereo not given) | inactive | 
36 | CCOP(=O)(OCC)SCCSCC | inactive | 
37 | C[C@]12CC[C@@H](O)C[C@@H]1CC[C@@H]1[C@@H]2CC[C@]2(C)C(=O)CC[C@@H]12 | inactive | 
38 | CCCSP(=S)(OCC)Oc1ccc(SC)cc1 (stereo not given) | inactive | 
39 | C=CCc1ccccc1O | inactive | 
40 | COc1ccccc1N | inactive | 
